Results: PubChem BioAssay AID504339 (National Center for Advancing Translational Sciences (NCATS), 2011)
Out of some 390,000 compounds screened, about 17,000 (4.4%) were called active. Another 8% or so got no clear call; they are omitted. The list comes from a sample in which actives are over-represented; it also holds similar structures and randomly drawn compounds. Unmarked numbers belong to inactive results. The call rests on the fitted dose curve; in most records, active means well fitted inhibition curve with a large enough effect; inconclusive means small, poorly fitted or top-dose-only effect; inactive means no such curve, though single readings can be large or run the other way.

The molecules below were run against Lysine-specific demethylase 4A (Homo sapiens) (UniProt O75164) (assay: qHTS Assay for Inhibitors of JMJD2A-Tudor Domain). Settings: AlphaScreen JMJD2A-Tudor / H3K4me3 peptide binding; series mostly up to 114 µM; activity change, negative = inhibition: at the top concentration.
Sequence of Lysine-specific demethylase 4A (Homo sapiens) (O75164 whole entry, looked up, the tested form may be a part): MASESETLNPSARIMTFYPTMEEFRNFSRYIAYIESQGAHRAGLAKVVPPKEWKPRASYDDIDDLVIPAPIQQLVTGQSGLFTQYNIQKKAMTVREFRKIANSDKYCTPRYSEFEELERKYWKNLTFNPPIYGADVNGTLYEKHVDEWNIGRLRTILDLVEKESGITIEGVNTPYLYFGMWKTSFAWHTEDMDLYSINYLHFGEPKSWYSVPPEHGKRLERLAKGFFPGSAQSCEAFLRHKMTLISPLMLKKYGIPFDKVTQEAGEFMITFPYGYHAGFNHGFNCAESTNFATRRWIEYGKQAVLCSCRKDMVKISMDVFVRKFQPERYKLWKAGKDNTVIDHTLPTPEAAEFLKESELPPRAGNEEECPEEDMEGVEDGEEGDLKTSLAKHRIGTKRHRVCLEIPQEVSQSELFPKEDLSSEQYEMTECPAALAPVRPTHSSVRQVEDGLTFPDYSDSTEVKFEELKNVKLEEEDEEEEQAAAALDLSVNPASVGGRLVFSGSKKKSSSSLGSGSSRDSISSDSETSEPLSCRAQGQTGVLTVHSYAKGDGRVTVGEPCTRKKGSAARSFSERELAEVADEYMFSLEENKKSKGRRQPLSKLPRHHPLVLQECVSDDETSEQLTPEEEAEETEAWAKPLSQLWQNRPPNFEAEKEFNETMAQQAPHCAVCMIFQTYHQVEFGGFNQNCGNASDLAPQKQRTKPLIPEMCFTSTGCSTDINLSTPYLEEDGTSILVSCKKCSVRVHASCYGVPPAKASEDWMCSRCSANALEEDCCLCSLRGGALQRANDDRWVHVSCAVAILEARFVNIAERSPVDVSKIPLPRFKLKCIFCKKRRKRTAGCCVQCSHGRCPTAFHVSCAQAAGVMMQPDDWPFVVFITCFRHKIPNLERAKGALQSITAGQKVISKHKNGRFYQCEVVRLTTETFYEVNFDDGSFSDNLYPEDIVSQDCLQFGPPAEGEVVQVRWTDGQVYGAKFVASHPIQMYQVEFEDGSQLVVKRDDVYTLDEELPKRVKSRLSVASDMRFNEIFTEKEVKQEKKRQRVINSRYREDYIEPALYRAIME
Further: nearly all actives have a fitted effect of over 50% in size.
On the % scale 0 is the no-effect control and ±100 the full control effect; potency means the concentration at half of the fitted maximal effect.

Compound | Potency | activity change, negative = inhibition
O=C(C1CCN(CC2CCCCC2)CC1)N1CCCC1 | 50.1 µM (active) | –
CC1([N+](=O)[O-])COP(=O)(Nc2ccc(F)cc2)OC1 (stereo not drawn) | – | -4.86%
CCN(CC)C(=O)c1ccc(NC(=O)c2cc(-n3cnnc3)ccc2Cl)cc1 | – | -15.3%
CC(=O)OC1C2(CC3N4C(=O)C5(CO)SSC4(CC31O)C(=O)N5C)OC(C)C(C)(C)C2=O (stereo not drawn) | – | -18.1%
Fc1ccc(N2CCN(Cc3ccc4c(c3)OCO4)CC2)cc1 | 3.55 µM (active) | –
CCOc1cc(N2CCOCC2)c(OCC)cc1NC(=O)C1=NN(c2cccc(C)c2)C(=O)CC1 | 50.1 µM (active) | –
O=C(O)c1cc[c]([Sb](=[O])([OH])[OH])cc1[N+](=O)[O-] | 0.316 µM (active) | –
CCN1CC2C3CCC(C)(O3)C2C1 (stereo not drawn) | – | -21.9%
COC(=O)C1=C(c2cccc(OCc3ccccc3)c2)C[C@@H]2CC[C@H]1N2C(=O)NCc1ccc(Br)cc1 | – | -30.2%
CCN(CC)CCOC(=O)c1cc2cc(COC)ccc2o1 | 56.2 µM (active) | –
CCN1C(=O)NC(=O)C2(CCCC2)C1=O | – | -12.5%
O=C(Cc1ccc(Cl)cc1)NCCN1CCN(C(=O)Cc2ccc(Cl)cc2)CC1 | – | -13.7%
CCc1nnc(NS(=O)(=O)c2ccc(N=Cc3c(O)n(-c4ccccc4)c(=O)[nH]c3=O)cc2)s1 | – | -5.84%
COc1ccc(CN2C(=O)NC(=O)/C(=C\c3ccc(OC)c(OC)c3OC)C2=O)cc1 | 56.2 µM (active) | –
CCCC[N+]1(C)C2CC(OC(=O)C(CO)c3ccccc3)CC1C1OC12 (stereo not drawn) | – | -1.44%
CC=C(C)C(=O)OC1CCN2CC=C(COC(=O)C(O)(C(C)OC)C(C)(C)O)C12 (stereo not drawn) | – | -10.3%
COc1ccccc1-n1c(O)c(C=NC2CC2)c(=O)[nH]c1=O | – | 25.3%
CC12CCC(O)CC1CCC1C2CCC2(C)C(C(=O)CC(O)C(F)(F)F)CCC12 (stereo not drawn) | – | -4.17%
C/C(CCc1c[nH]c2ccccc12)=N\O | – | -5.13%
CCc1cccc2c(C#N)cn(CC(=O)N3CCOCC3)c12 | – | -5.97%
O=C(Cn1c(=O)n(CC2CS2)c2ccccc21)N1CCCCC1 (stereo not drawn) | – | -0.687%
CCC/C(=N\O)c1c[nH]c2ccccc12 | – | 3.73%
CCC(=O)c1ccc(OCC(=O)N2CCN(CC(=O)Nc3ccc(C)cc3)CC2)cc1 | – | 21.2%
Cc1ccc(Oc2cnn(-c3ccccc3)c(=O)c2Br)cc1 | – | 45.4%
C=C(C)C1(CCCC)C(=O)NC(=S)NC1=O | – | -10.4%
c1cc2c(cc1[C@H]1OC[C@H]3[C@@H]1CO[C@@H]3c1ccc3c(c1)OCO3)OCO2 | – | -20.7%
CCOP(=O)(OCC)C(NC(=O)c1ccc(C)cc1)C(Cl)(Cl)Cl (stereo not drawn) | – | 0.685%

Compound | Potency | activity change, negative = inhibition
CCCCC(=O)N/N=C/c1c(O)n(-c2ccccc2)c(=O)[nH]c1=O | 79.4 µM (active) | –
O=C(Nc1ccc(Cl)cc1C(=O)c1ccccc1)c1cc(Cl)cc(Cl)c1 | – | 0.654%
CC(C)N(CC#CCC1(O)c2ccccc2-c2ccccc21)C(C)C | – | -4.64%
c1ccc(CCNC2CCCCCC2)cc1 | 70.8 µM (active) | –
CC(C)c1ccc(-n2c(O)c(/C=N/N3CCOCC3)c(=O)[nH]c2=S)cc1 | – | -11.7%
CCC(=NCCc1ccccc1)c1c(O)n(C2CCCCC2)c(=O)[nH]c1=O | – | -27.9%
CCOC(=O)C1(c2ccccc2)CCN(CC(O)c2ccc(NC(C)=O)cc2)CC1 (stereo not drawn) | inactive | –
c1cncc(CNCCc2c[nH]c3ccccc23)c1 | – | -11.6%
Cc1cccc(-n2c(O)c(/C=N/N3CCOCC3)c(=O)[nH]c2=S)c1 | – | -3.47%
C[C@]12CCCCC1=CC(=O)C1C2CC[C@@]2(C)C1C[C@@H](F)[C@@H]2O (stereo partly drawn) | – | 1.38%
CCOC(=O)CC(SP1(=S)OCC2(CCCCO2)C(C2CCCCO2)O1)C(=O)OCC (stereo not drawn) | – | 14.5%
CCC(C)n1c(O)c(/C=N/Nc2nc3c(c(=O)n(C)c(=O)n3C)n2C)c(=O)[nH]c1=S (stereo not drawn) | 79.4 µM (active) | –
Clc1cccc(Cl)c1Cl | – | -15.2%
COC(=O)C1=C(c2ccc(Cl)c(C(F)(F)F)c2)C[C@@H]2CC[C@H]1N2C(=O)NC(C)C | – | -15.9%
O=C(O)C1CSC(c2cccnc2)N1 (stereo not drawn) | 7.94 µM (active) | –
COC1C(O)C(C)OC(OC2CCC3(C=O)C(CCC4C3CCC3(C)C(C5=CC(=O)OC5)CCC43O)C2)C1O (stereo not drawn) | – | -1.36%
C=CC12CN(C)[C@@H]3C4CO[C@H](C[C@H]41)[C@]1(C(=O)Nc4ccccc41)[C@@H]32 (stereo partly drawn) | – | -31.3%
c1ccc(CC2CCCCN2)cc1 (stereo not drawn) | – | -17.5%
CC1CNCCN1c1ccc(Cl)cc1 (stereo not drawn) | – | -6.94%
S=P(c1ccccc1)(c1ccccc1)c1c(-c2ccccc2)[nH]c2ccccc12 | – | -27.2%
c1cc2c(cc1CCNC1CCCCCC1)OCO2 | 3.16 µM (active) | –
C[C@]12CC[C@H](O)CC1=C([N+](=O)[O-])CC1C2CC[C@@]2(C)C1CC[C@@H]2O (stereo partly drawn) | – | -7.53%
C=Cn1ccnc1P(=S)(c1cc(N(CC)CC)ns1)c1nccn1C=C | – | -26.7%
CCN1CCN(C(=O)Cc2coc3cc(C)cc(C)c23)CC1 | – | -17.1%
COc1ccc(CNCCc2c[nH]c3ccccc23)cc1OC | 79.4 µM (active) | –
COC1=CC=C2[C@H]3Cc4ccc(OC)c5c4[C@@]2(CCN3C)C1O5 (stereo partly drawn) | – | -11%
